Bioassay records (PubChem BioAssay)
BRCA1 expr act: activators of BRCA1 expression. MCF7-BRCA1-FFLuc reporter, luminescence, 48 h; response scale: scaled: vehicle 0%, 10 µM genistein 100%. Potency, µM (series often up to 46.1 µM), inactives show at the top dose activation, usual class: activators. hit rate 1.1% among 380,000. AID 624202; also: nearly all actives have a fitted effect of over 80% in size
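Activators of BRCA1 expression were detected as increased firefly luciferase luminescence in engineered MCF7 cells after 48 h compound incubation. Signals were scaled to genistein 10 microM as full activation.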
GLP-1R inv ag: GLP-1 receptor (human) inverse agonism; P43220; HEK293 GLP-1R CRE-luciferase, luminescence, 24 h; GLP-1R form is constitutively active; Potency, µM (doses to about 38.3 µM), for the others: top-dose activity change, negative = inhibition, most hits filed as inhibitors; hit rate 1.6% among 410,000; also: % is scaled to controls: 0 for no effect and ±100 for the full control effect; nearly all actives have a fitted effect of over 55% in size
Target sequence (P43220 whole entry, looked up): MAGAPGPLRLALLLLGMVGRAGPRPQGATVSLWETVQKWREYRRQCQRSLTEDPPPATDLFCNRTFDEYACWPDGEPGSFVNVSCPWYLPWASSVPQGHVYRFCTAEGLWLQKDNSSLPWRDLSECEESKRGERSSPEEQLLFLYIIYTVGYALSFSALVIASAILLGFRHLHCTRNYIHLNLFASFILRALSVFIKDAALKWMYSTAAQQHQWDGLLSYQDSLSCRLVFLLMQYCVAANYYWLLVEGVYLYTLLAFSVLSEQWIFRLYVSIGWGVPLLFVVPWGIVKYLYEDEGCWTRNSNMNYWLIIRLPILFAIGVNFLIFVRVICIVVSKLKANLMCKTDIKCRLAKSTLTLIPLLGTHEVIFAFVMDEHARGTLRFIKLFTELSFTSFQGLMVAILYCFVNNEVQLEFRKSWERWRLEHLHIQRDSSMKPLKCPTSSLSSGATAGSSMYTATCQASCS
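Stable HEK293 clone (constitutively active GLP-1R + cAMP-response luciferase); 200 cells/uL plated, 12 h pre-culture, compound 24 hr, 37 deg C/5% CO2; detection reagent 12 min RT; luminescence.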
GLP1R cytotox: cytotoxicity in counter-screen for GLP-1R inverse agonists; HEK293 cAMP-luciferase reporter cells, luminescence, 24 h; hit rate 0.13% among 410,000; AID 624418; Potency, µM (series often up to 38.3 µM), without a hit: at the top dose activity change, negative = inhibition, usual class: inhibitors;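 also: loss of luciferase light is scored as toxicity; % is scaled to controls: 0 for no effect and ±100 for the full control effect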
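MLSMR compounds, 24 hr on cells at 37 deg C/5% CO2; luminescence after luciferase reagent (12 min RT). Inhibition counted as the undesired cytotoxic outcome.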
a7 integrin act: integrin-mediated muscular dystrophy alleviation activation | alpha7betagal myoblasts, beta-gal FDG fluorescence, 48 h | Potency, µM (highest dose often 38.3 µM), for inactives: top-dose activation, usual class: activators | hit rate 0.064% among 350,000 | AID 624291;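 also: 100% = response of the positive control SU9516; nearly all actives have a fitted effect of over 60% in size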
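alpha7betagal+/- myoblasts (passage 13, 250/well) treated 48 h at 37C with compounds at 1:260 dilution of DMSO stock. Lysed, then beta-galactosidase activity read as FDG fluorescence (ex 480/em 540) after 30 min, with pre-read for autofluorescence.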
GLP1R ag: GLP-1 receptor (human) agonism. Potency, µM (titrated, usually from 45.6 µM), for inactives: top-dose activation, actives largely listed as activators. AID 624172. HEK293 GLP-1R CRE-luciferase, luminescence, 4-6 h; cells express a hypersensitive GLP-1R form. P43220. hit rate 0.007% among 380,000; also: % of control where 0% means no effect
Starred values were filed as active, the others as inactive; ? = inconclusive; . = not tested or not shown; [ ] = dose if it differs, or a comment. Compounds with a hit are over-represented: about 2.7% of the library has one in this group of screens. Calls follow the shape of the dose curve; as a rule, active = well fitted curve in the direction sought with a large enough effect; inconclusive = small, poorly fitted or top-dose-only effect, or another doubt; inactive = no such curve, though single readings can be large; an effect the other way counts as inactive or inconclusive. Potency is read from the fitted curve at half-maximal effect.

SMILES	BRCA1 expr act	GLP-1R inv ag	GLP1R cytotox	a7 integrin act	GLP1R ag
O=C1C2C3C=CC(CC3)C2C(=O)N1/N=C/c1c[nH]c2ccccc12 (stereo not given)	8.9µM*	3%[7.66 µM]	2%[7.66 µM]	1%	6%
Cc1ccc(-n2ncc3c(NCC(C)C)ncnc32)c(C)c1	.	?	0%	.	.
O=C(CSc1nc2ccccc2n1Cc1ccccc1)N1CCN(c2ccc(F)cc2)CC1	.	-73%	-32%	.	.
O=C(CSC1=NCCS1)Nc1nc2ccccc2s1	8.9µM*	13%	-3%	-40%	6%
O=C(Nc1nsc(-c2ccccc2)n1)c1ccc(F)cc1	11µM*	5%	11%	15%	-4%
O=C(Nc1ccc2nc3n(c(=O)c2c1)CCCCC3)c1c(F)ccc([N+](=O)[O-])c1F	-37%	?	?	-76%	-3%
O=C(N/N=C/c1ccncc1)c1sc2ccccc2c1Cl	-17%	5%	-11%	5%	-3%
CC(NCC(O)COc1ccc(Br)cc1)c1ccccc1 (stereo not given)	-15%	?	-14%	-61%	1%
Cc1ccc(-c2nnc(Nc3ccc(O)cc3)c3ccccc23)cc1S(=O)(=O)NC(C)(C)CO	-75%	?	-24%	.	5%
O=C(/C=C/c1cccs1)Nc1cccc(NC(=O)/C=C/c2cccs2)n1	1%	4µM*	?	12%	-17%
COc1ccc(CCNC(=O)c2cccc(-n3cnc4cccnc43)c2C)cc1OC	.	7%	4%	.	.
Cc1sc2nc(CN3CCOCC3)[nH]c(=O)c2c1-c1ccccc1	-13%	-1%	-12%	-16%	-2%
CCOC(=O)/C(=N/Nc1ccc(OC)cc1)N1CCCc2ccccc21	-18%	4.5µM*	0%	-23%	-7%
S=c1[nH]nc(SCc2ccccc2)c2[nH]cnc12	3.5µM*	17%	?	?	15%
CCOc1ccc(CCNC(=O)CN2N=C(c3ccccc3)CCC2=O)cc1OCC	.	13%	0%	.	.
CC1CCCC(NC(=O)c2ccc3c(c2)OCO3)C1C (stereo not given)	3.5µM*	?	1%	-25%	10%
COc1cccc(CNC(=O)CCNS(=O)(=O)c2ccc3c(c2)CCCC(=O)N3)c1	-5%	7%	14%	.	-7%
O=C(Nc1ccccc1N1CCCCC1)C1CCN(S(=O)(=O)c2ccccc2C(F)(F)F)CC1	-44%	7.9µM*	-5%	-41%	8%
CSc1ccc(CCNC(=O)c2cc3cc(S(=O)(=O)N4CCCCC4)ccc3n2C)cc1	.	?	-1%	.	.
CC(C)Cc1ccc(S(=O)(=O)N2CCC(c3ccncc3)CC2)cc1	.	?	0%	.	.
NC(=O)C1CCN(C(=O)CSc2nc3ccccc3[nH]2)CC1	5%	10%	-10%	1%	-21%
COc1ccc(C(=O)c2oc3ccc(OC)cc3c2N)cc1	5µM*	-8%	23%	17%	5%
O=C(NCCc1ccccc1)c1noc2c1CCCCC2	4µM*	-19%	-10%	8%	9%
Cc1ccc(SC[C@H](C)CN2CC[C@H](C(C)(C)C)CCC2=O)cc1	-7%	10µM*	1%	-15%	10%
C/C(=N\OCc1ccc(C#N)cc1)c1ccc(S(=O)(=O)N(C)C)cc1	7.1µM*	-3%	-4%	-32%	17%
SMILES	BRCA1 expr act	GLP-1R inv ag	GLP1R cytotox	a7 integrin act	GLP1R ag
Cc1ccc2c(c1)COc1c3ccc(C(=O)N4CCCCC4)cc3nn1-2	4.5µM*	21%	11%	2%	14%
Cc1cc(O)c(/C=N/Nc2ccc(F)cc2)c(=O)o1	-8%	1.8µM*	?	42%	4%
CCCCNC(=O)CSc1nc2ccccc2nc1Cc1ccc(C)cc1	2%	0%	5%	.	2%
Cc1nc([N+](=O)[O-])c(Br)n1Cc1ccc(Cl)c(Cl)c1	-76%	10µM*	10µM*	-55%	1%
COc1ccc(C)cc1NC(=O)COCc1cc(-c2ccc(F)cc2)on1	.	?	-7%	.	.
Cc1ccc(NC(=O)CN2C(=O)COc3ccc(S(=O)(=O)N4CCOCC4)cc32)c(Cl)c1	.	-7%	-16%	.	.
Cc1ccccc1Nc1c(-c2ccc(N3CCOCC3)cc2)nc2ccc(Cl)cn12	.	10µM*	16%	.	.
CNc1nc(SCc2ccccc2Cl)nc2c1CCCC2	-42%	10µM*	-17%	-22%	2%
Cn1c(Oc2ccc(Cl)cc2)c(C=O)c2ccccc21	-35%	?	5%	21%	-2%
COC(=O)c1scc(-c2ccc(C)cc2)c1S(=O)(=O)Nc1cc(C)c(Cl)cc1OC	.	10µM*	-1%	.	.
COC(=O)c1cc(-c2ccc(Br)cc2)on1	-6%	6%	1%	4%	-6%
CC1c2cc3c(cc2CCN1C(=O)c1ccc(Br)cc1)OCCCO3 (stereo not given)	-50%	3.2µM*	-25%	-65%	-9%
O=C(OCc1ccccc1)N1CCC2CC1c1cc(NCCc3ccccc3)ccc12 (stereo not given)	11%	11µM*	22%	2%	-4%
O=C(c1ccc(Cl)c([N+](=O)[O-])c1)N1CCN(S(=O)(=O)c2ccc(Cl)cc2)CC1	-55%	?	-9%	0%	-3%
COc1ccc(CC(=O)Nc2c(C(=O)Nc3ccc(F)cc3)oc3ccccc23)cc1OC	36%	27%	4%	.	0%
CCn1c(NCc2ccccc2NS(=O)(=O)c2ccc(C)cc2)nc2ccccc21	-66%	?	-27%	-30%	-5%
Cc1ccsc1CCN1C(=O)N(c2ccccc2)C(=O)C1CC(=O)Nc1ccc(F)cc1 (stereo not given)	.	?	-2%	.	.
CCOC(=O)Cc1ccc(NC(=O)NCc2cccn2Cc2ccccc2)cc1	.	?	1%	.	.
Clc1ccc(Cn2c(-c3cccnc3Cl)nc3ccccc32)c(Cl)c1	4%	10µM*	-13%	11%	5%
Cn1nc(-c2ccc(OCC(=O)Nc3cccc(C(F)(F)F)c3)cc2)c2ccccc2c1=O	4%	14%	3%	.	0%
Cc1cc(C)nc(NC(=O)/C=C/c2ccccc2Cl)c1	3.2µM*	?	3%	-23%	2%
O=C(CSc1nc2ccccc2nc1Cc1ccccc1)N1CCCc2ccccc21	.	-16%	6%	.	.
CCOC(=O)c1cnc2ccc(C)cc2c1Nc1ccc(OCc2ccccc2Cl)cc1	.	11µM*	0%	.	.
COc1ccccc1/C=C/C(=O)c1cc(Br)ccc1OC(=O)c1ccco1	-84%	5µM*	?	-62%	-13%
Clc1ccc(-c2csc3ncnc(Sc4nnnn4-c4ccccc4)c23)cc1	-79%	.	.	.	.
Cc1onc(-c2ccccc2Cl)c1C(=O)Oc1cccc2cccnc12	-23%	13µM*	?	12%	7%
CCOc1ccc(NC(=S)NC(=O)c2ccco2)cc1	7.1µM*	?	?	-6%	9%
